# Target: T1, mv4Int (369 aa integrase) (Lactobacillus delbrueckii bacteriophage …)
# T1 chain: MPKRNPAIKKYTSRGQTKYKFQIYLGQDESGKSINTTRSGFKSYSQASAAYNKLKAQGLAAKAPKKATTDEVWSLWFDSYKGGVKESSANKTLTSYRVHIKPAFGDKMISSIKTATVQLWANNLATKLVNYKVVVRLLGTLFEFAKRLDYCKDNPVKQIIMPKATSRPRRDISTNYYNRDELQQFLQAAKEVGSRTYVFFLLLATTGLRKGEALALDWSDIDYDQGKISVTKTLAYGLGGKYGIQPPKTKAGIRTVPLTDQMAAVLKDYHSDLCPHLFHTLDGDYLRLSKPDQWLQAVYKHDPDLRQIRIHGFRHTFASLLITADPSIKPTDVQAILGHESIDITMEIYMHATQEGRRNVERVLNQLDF
# Test: cleavage_in_vitro; recombination with attP sharing same overlap
# Conditions: tags: expressed from pET15b; label: Cy3; dsDNA, one strand shown
sequence,measurement,value
TCAAATAAGGTTTTCTCCTTAATAAGGTCAAATGGTATC,binding signal,15 fold decrease vs WT

# — patent publication US20250354175, “ATTP MV4-DERIVED SITE-SPECIFIC RECOMBINATION AND ITS USE FOR INTEGRATION OF SEQUENCE OF INTEREST” (INSTITUT NATIONAL DE RECHERCHE POUR L'AGRICULTURE, …, published 2025)
